Compound activity deposited in PubChem BioAssay by several laboratories.
The list is not random: actives were taken first. Their share in the collection is about 12%.
ROMK primary: ROMK potassium channel modulators, primary screen, cell-based, thallium flux, MLSMR library. AID 1918, 2009. ATP-sensitive inward rectifier potassium channel 1 (Homo sapiens), P48048. 130,000 tested, 2% active. Tet-inducible ROMK, thallium flux fluorescence; actives lie on both sides. B-score at 10 µM;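 active = signal ratio slope over the read window, or its plate-corrected B-score, at least 3 SD from the plate mean, either direction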;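 also: B-score of the F/F0 ratio slope over 7 to 12 s after thallium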
Target sequence (P48048 whole entry, looked up): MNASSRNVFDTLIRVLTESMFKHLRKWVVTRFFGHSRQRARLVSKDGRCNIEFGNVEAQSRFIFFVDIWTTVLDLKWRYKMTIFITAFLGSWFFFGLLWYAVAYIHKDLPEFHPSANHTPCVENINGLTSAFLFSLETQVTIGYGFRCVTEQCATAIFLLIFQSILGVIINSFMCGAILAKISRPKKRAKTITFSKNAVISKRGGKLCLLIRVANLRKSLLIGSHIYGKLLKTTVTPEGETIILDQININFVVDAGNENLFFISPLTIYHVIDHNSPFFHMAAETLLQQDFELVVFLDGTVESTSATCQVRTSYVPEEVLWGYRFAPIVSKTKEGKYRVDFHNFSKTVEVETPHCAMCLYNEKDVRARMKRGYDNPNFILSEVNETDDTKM
m-calpain inh: inhibitors of pig calpain II, primary screen, biochemical, fluorogenic peptide substrate, 1536-well | 220,000 tested, 0.37% active | inhibition, % at 16 µM | purified calpain II, 30 min;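 active = inhibition above about 50%, limit read from the data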
WT yeast gro inh: growth inhibition of WT strain, primary screen, mitochondrial fusion inhibitor project, WT and mutant strains, chemical genetic | mitochondrial fusion phenotypic screen | inhibition, % at 10 µM | 190,000 tested, 2.1% active; in the data active = inhibition above about 58%; tested in S. cerevisiae
L major viab: Leishmania major promastigote growth inhibition, primary screen | inhibition, % at 10 µM | 200,000 tested, 9% active | Leishmania major promastigotes, resazurin fluorescence viability | AID 1063, 2008; in the data active = inhibition above about 50%;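 also: promastigotes grown with compound for 44 hours at 28 °C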
KCC2 mod: KCC2 cotransporter modulators, thallium flux, primary screen, cell-based, HEK293 KCC2, FluoZin-2 fluorescence, MLSMR; Solute carrier family 12 member 5 (Homo sapiens), Q9H2X9; KCC2 cells, thallium flux FluoZin-2 fluorescence; B-score of Tl+ flux slope (higher = more flux/activation; lower = inhibition) at 10 µM; 190,000 tested, 2.2% active;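 active = thallium flux slope and its plate-corrected score both differing from the plate sample mean at a set confidence after two filtering rounds, in either direction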;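 also: slope of fluorescence scaled to starting intensity during 10 to 20 s after thallium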
Active calls of the source: *.

How did CC1CCN(C2=NC(=O)/C(=C/c3cn(-c4ccccc4)nc3-c3cccc(S(=O)(=O)N(C)C)c3)S2)CC1 do in these assays?
ROMK primary: 0.41; m-calpain inh: -159; WT yeast gro inh: -9; L major viab: 80*

How did O=[N+]([O-])c1c(NCCCO)cc(Sc2ccc(Cl)cc2)c2nonc12 do in these assays?
ROMK primary: -1.2; m-calpain inh: 16; WT yeast gro inh: -4; L major viab: -4; KCC2 mod: 0.0096

Results for Cc1nc([N+](=O)[O-])c(C(=O)OCc2ccccc2Br)n1C ?
ROMK primary: -0.5; m-calpain inh: -21; WT yeast gro inh: 8; L major viab: 6; KCC2 mod: -1.8

How did O=c1c2c3c(sc2n(CCN2CCCCC2)c(=O)n1Cc1ccco1)CCCCC3 do in these assays?
ROMK primary: 0.048; m-calpain inh: 23; WT yeast gro inh: 8; L major viab: 99*

What do the screens show for `O=C(CSC(=S)N1CCCC1)c1cc(Br)cc(Br)c1O`?
ROMK primary: -0.02; m-calpain inh: -23; WT yeast gro inh: 11; L major viab: 95*; KCC2 mod: 1.1

What do the screens show for `COc1ccc(-n2cc(-c3ccccc3)nc2SC)cc1`?
ROMK primary: 0.08; m-calpain inh: 8; WT yeast gro inh: 27; L major viab: -2; KCC2 mod: -0.6

What do the screens show for `CNC(=O)c1ccsc1NC(=O)c1ccc(S(=O)(=O)N2CCCc3ccccc32)cc1`?
ROMK primary: 0.55; m-calpain inh: -41; WT yeast gro inh: 52; L major viab: 100*; KCC2 mod: 0.29

How did CC(NC(=O)C12CC3(C)CC(C)(CC(C)(C3)C1)C2)C(=O)O (configuration not stated) do in these assays?
ROMK primary: 0.26; m-calpain inh: -26; WT yeast gro inh: -6; L major viab: 0; KCC2 mod: 0.23

What do the screens show for `CCCCn1c(=NC(=O)c2ccco2)c(C(=O)OCC)cc2c(=O)n3ccccc3nc21`?
ROMK primary: 0.0051; m-calpain inh: -438; WT yeast gro inh: 3; L major viab: 51*

How did CCN(CC)c1ccc(/C=N/NC(=O)c2ccco2)c(O)c1 do in these assays?
ROMK primary: 1.9; m-calpain inh: 21; KCC2 mod: -0.63

Results for Cc1ccccc1-n1nc(C)c2cc(C(=O)NCc3cccnc3)sc21 ?
m-calpain inh: -209; WT yeast gro inh: 16; L major viab: 69*

Results for CCc1ccc(C(=O)NC(=S)Nc2ccc3c(c2)OCCO3)cc1 ?
m-calpain inh: 3; WT yeast gro inh: 19; L major viab: 0; KCC2 mod: 1.6

What do the screens show for `Cc1c(C(=O)NC(=S)Nc2ccc(NC(=O)c3cccs3)cc2)cccc1[N+](=O)[O-]`?
L major viab: 98*; KCC2 mod: -0.14

Results for COC(=O)CCN(C(=O)c1ccc([N+](=O)[O-])cc1)c1ccccn1 ?
ROMK primary: 0.62; m-calpain inh: 2; KCC2 mod: 0.37

Results for CC1=C(C(=O)OC(C)C)C(C)NC(=O)N1 (configuration not stated) ?
ROMK primary: 0.55; m-calpain inh: -26; WT yeast gro inh: -2; L major viab: -4; KCC2 mod: 0.24

Results for O=C(c1cccc(F)c1)N1CCN(CC2CC3C=CC2C3)CC1 (configuration not stated) ?
ROMK primary: 0.38; m-calpain inh: -23; WT yeast gro inh: 14; L major viab: 85*; KCC2 mod: -0.11

Results for O=C(N/N=C/c1ccccn1)c1cc(-c2cccc3ccccc23)n[nH]1 ?
ROMK primary: 1.2; m-calpain inh: -53; WT yeast gro inh: -15; L major viab: 73*; KCC2 mod: -1.1

Results for CCCC(c1nnnn1CS(=O)(=O)c1ccc(C)cc1)N1CCN(c2ccccc2)CC1 (configuration not stated) ?
m-calpain inh: 41; WT yeast gro inh: 17; L major viab: 5; KCC2 mod: -0.34

Results for CCN1CCN(C(=O)c2cnn3c(C(F)F)cc(-c4ccc(C)cc4)nc23)CC1 ?
m-calpain inh: -250; WT yeast gro inh: -2; L major viab: 98*; KCC2 mod: 0.72

How did COc1ccc(-c2nc(CS(=O)CC(=O)NCc3cccnc3)c(C)o2)cc1 (configuration not stated) do in these assays?
m-calpain inh: 5; WT yeast gro inh: -3; L major viab: 7; KCC2 mod: 1.4

How did COc1ccc(NC(=S)N(Cc2cccnc2)Cc2ccco2)cc1 do in these assays?
ROMK primary: -0.62; m-calpain inh: 2; WT yeast gro inh: -9; L major viab: 91*; KCC2 mod: 0.87

How did CN(C(=O)CSc1nc(N)c2c3c(sc2n1)CSC(C)(C)C3)c1ccccc1 do in these assays?
m-calpain inh: -60; WT yeast gro inh: -5; L major viab: 35; KCC2 mod: -0.29

What do the screens show for `COC(=O)c1cc(C(=O)NCCCN2CCOCC2)cc([N+](=O)[O-])c1`?
ROMK primary: -0.02; m-calpain inh: -7; WT yeast gro inh: 4; L major viab: 11; KCC2 mod: 0.33

How did COc1ccccc1N1CCN(C(=O)c2ccc(NC(C)=O)cc2)CC1 do in these assays?
ROMK primary: 0.022; m-calpain inh: -16; WT yeast gro inh: -8; L major viab: 0; KCC2 mod: -0.026

Results for Cc1ccc(-c2nc3ccccc3c(=O)n2Cc2ccccc2)cc1 ?
ROMK primary: -0.8; m-calpain inh: 36; WT yeast gro inh: 48; L major viab: 9; KCC2 mod: -0.66

How did Cc1ccc(C(c2nnnn2C2CCCCC2)N2CCc3ccccc32)cc1 (configuration not stated) do in these assays?
ROMK primary: -0.44; m-calpain inh: 32; WT yeast gro inh: 38; L major viab: 53*; KCC2 mod: -0.18

What do the screens show for `O=C(COc1ccccc1)NC1CCN(Cc2ccccc2)CC1`?
m-calpain inh: -15; WT yeast gro inh: -12; L major viab: 86*; KCC2 mod: -0.2

Results for Cc1cc(Nc2ccccc2)c2c([N+](=O)[O-])cc(C)c(C)c2n1 ?
m-calpain inh: 19; WT yeast gro inh: 76*; L major viab: -2

Results for CC(C)CC(=O)N1CCN(S(C)(=O)=O)CC1 ?
m-calpain inh: -6; WT yeast gro inh: -9; L major viab: -6; KCC2 mod: 6.4*

What do the screens show for `COc1ccc(C)cc1-n1nnnc1SCc1cc(=O)n2cc(C)ccc2n1`?
m-calpain inh: -64; WT yeast gro inh: 8; L major viab: 2; KCC2 mod: -2.7

How did CCOc1ccccc1NC(=O)c1cccc(S(=O)(=O)N(Cc2ccccc2)c2ccccc2OC)c1 do in these assays?
m-calpain inh: 14; WT yeast gro inh: 2; L major viab: 86*; KCC2 mod: 0.39
